Source: PubChem BioAssay
D2 ag-1: activates the human D2 dopamine receptor | DiscoveRx PathHunter D2 beta-arrestin, luminescence, 90 min; 100% = 57 uM dopamine signal | 360,000 compounds, 0.084% hits | P14416 | activation, % (test concentration not listed); in the data active = activation above about 40%; inconclusive = between about 15% and that limit
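Agonist mode: compounds alone added to overnight-plated D2 PathHunter cells for 90 min at 37 C, with 57 uM final dopamine (EC100) defining full response. Beta-arrestin recruitment detected by chemiluminescent reagent, read after 1 h at ambient temperature.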
D2 PAM-1: positively modulates the human D2 dopamine receptor allosterically. P14416. HEK293 T-REx D2, calcium flux, EC20 dopamine potentiation. potentiation, % at 10 µM. 340,000 compounds, 0.34% hits;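 active = potentiation over 3 SD above the plate norm, cut at about 30% in these data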; note: 0% is about no effect
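Calcium flux readout, no-wash dye, 1 read/s. Inducible HEK293 Trex D2 line, overnight 30 C. Compound alone 180 s (agonist flags), then EC20 dopamine, another 180 s to score potentiation.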
D2 ag-2: D2 dopamine receptor (human) agonism; P14416; activation, % at 2 µM; 340,000 compounds, 0.53% hits; AID 485358; HEK293 T-REx D2 cells, calcium flux agonist mode;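 active = activation over 3 SD above normal in the single-dose calcium agonist read, cut at about 30% in these data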; note: 0% is about no effect
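Tetracycline-induced HEK293 T-REx cells with force-coupled D2 receptor, plated overnight at 30 C, loaded with no-wash calcium dye. After a 10 s baseline, compound was pin-added and calcium flux read kinetically for 180 s; calcium rises flagged agonists.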
D2 PAM-2: human D2 receptor positive allosteric modulation. P14416. AID 624464. potentiation, % (no concentration beside the values). DiscoveRx D2 beta-arrestin cells, luminescence, 90 min; 100% = 57 uM dopamine signal. 360,000 compounds, 0.23% hits; in the data active = potentiation above about 50%; inconclusive = mostly about 30% to 49%
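D2 cells co-treated with compound plus 50 nM dopamine (EC20) for 90 min at 37 deg C to detect potentiation. Beta-arrestin recruitment was read as enzyme-fragment luminescence after 1 h at ambient temperature. Full response was set by 57 uM dopamine.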
D2 antagonist: antagonists of human D2 dopamine receptor | HEK293 TREx D2 cells, calcium flux, dopamine EC80 | P14416 | inhibition, % at 10 µM | 340,000 compounds, 2% hits; in the data active = inhibition above about 30%; inactive = below that, where a call was filed; note: 0% is about no effect
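HEK293 T-REx D2 cells, tet-induced, calcium dye no-wash. Cpd pintool add, 180 s kinetic, then EC80 DA, 180 s kinetic. Ca flux read.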
D3 ag: confirmation of human D3 dopamine receptor agonists, beta-arrestin; DiscoveRx D3 beta-arrestin cells, luminescence, 90 min; 2,300 compounds, 4% hits; AID 720506; shares compounds with D2 ag-2; Potency, µM (top dose mostly 76.9 µM), for the others: at the top dose activation, actives largely listed as activators;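 note: potency is the fitted concentration of half-maximal effect; 100% = dopamine control response; nearly all actives have a fitted effect of over 70% in size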
Target sequence (P35462 whole entry, looked up): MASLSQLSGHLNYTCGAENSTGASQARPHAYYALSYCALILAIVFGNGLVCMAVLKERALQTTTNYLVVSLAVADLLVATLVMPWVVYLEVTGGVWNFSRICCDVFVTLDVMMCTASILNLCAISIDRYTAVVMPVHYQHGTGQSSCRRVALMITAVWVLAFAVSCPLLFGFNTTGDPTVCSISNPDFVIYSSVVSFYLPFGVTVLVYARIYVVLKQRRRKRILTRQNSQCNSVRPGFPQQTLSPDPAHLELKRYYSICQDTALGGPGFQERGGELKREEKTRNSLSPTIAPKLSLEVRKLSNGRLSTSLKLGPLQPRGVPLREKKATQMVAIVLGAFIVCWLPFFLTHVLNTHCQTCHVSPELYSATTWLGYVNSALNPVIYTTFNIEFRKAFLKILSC
D2 ag-3: D2 receptor agonism, beta-arrestin counterscreen. shares compounds with D2 ag-2. DiscoveRx PathHunter D2 beta-arrestin, luminescence, 90 min; response scale: percent relative to full dopamine signal. Potency, µM (top dose mostly 76.9 µM), for inactives: top-dose activation, usual class: activators. 2,300 compounds, 5.9% hits. AID 720507; note: potency is the fitted concentration of half-maximal effect; % of control where 0% means no effect; nearly all actives have a fitted effect of over 70% in size
Starred values were filed as active, the others as inactive. In the library only some 2.4% were active in any assay of this set; here they are far more common. Unless noted, calls come from the whole dose curve; as a rule, active = well fitted activation curve with a large enough effect; inconclusive = small, poorly fitted or top-dose-only effect; inactive = flat fitted curve, though single readings scatter.

`CCOc1cc(CNCCc2ccc(S(N)(=O)=O)cc2)ccc1OCc1ccc(Cl)cc1` gave D2 ag-1 3.7, D2 PAM-1 -1.7, D2 ag-2 2.0, D2 PAM-2 11.8, D2 antagonist 64.9*, D3 ag inconclusive and D2 ag-3 inconclusive.
`Nc1nonc1-n1nnc(C(=O)N/N=C/c2ccc3c(c2)OCO3)c1-c1ccccc1` gave D2 ag-1 0.1, D2 PAM-1 21.1, D2 ag-2 16.0, D2 PAM-2 -3.0, D2 antagonist 38.6*, D3 ag inconclusive and D2 ag-3 -0.9%.
Brc1ccccc1CN1CCN(Cc2c[nH]c3ccccc23)CC1 was read as D2 ag-1 -5.3 and D2 PAM-2 -15.1.
Screening OCCC1CN(Cc2cccc3nccnc23)CCN1C1CCCC1 (configuration not stated) returned D2 ag-1 0.8, D2 PAM-1 -11.1, D2 ag-2 0.4, D2 PAM-2 -15.9 and D2 antagonist -10.5.
For C=CCOc1c(Br)cc(/C=C(\C#N)C(N)=O)cc1OC the results were D2 ag-1 0.0, D2 PAM-1 -4.0, D2 ag-2 0.7, D2 PAM-2 -3.0 and D2 antagonist -2.3.
`CN1CCN(C2CC(=O)N(c3ccc4c(c3)OCCO4)C2=O)CC1` (configuration not stated) gave D2 ag-1 -1.4, D2 PAM-1 -12.2, D2 ag-2 1.0, D2 PAM-2 14.5 and D2 antagonist -1.7.
O=C(Nc1ccc(-c2nc3ccccc3o2)cc1)c1cc(-n2cnnc2)ccc1Cl was read as D2 ag-1 1.6, D2 PAM-1 9.5, D2 ag-2 0.3, D2 PAM-2 18.8, D2 antagonist 7.5, D3 ag inconclusive and D2 ag-3 5.7%.
For COc1ccccc1/C=C/C=N/Nc1cccc(C(=O)O)c1 the results were D2 ag-1 -0.8, D2 PAM-1 -7.2, D2 ag-2 -0.4, D2 PAM-2 9.6 and D2 antagonist -3.9.
CC(C)NC(=O)CSc1ccccc1C(=O)N1CCN(S(=O)(=O)Cc2ccccc2)CC1 was read as D2 ag-1 -0.5, D2 PAM-1 3.6, D2 ag-2 0.1, D2 PAM-2 -6.0 and D2 antagonist -6.8.
`O=C(CCCC(=O)N(c1cccc(F)c1)C(C(=O)NC1CCCC1)c1ccc(O)cc1)Nc1ccccn1` (configuration not stated) gave D2 ag-1 -8.3, D2 PAM-1 5.3, D2 ag-2 -0.3, D2 PAM-2 -6.9 and D2 antagonist -1.2.
Screening Cc1ccc(CSCC(=O)NCc2cccnc2)cc1 returned D2 ag-1 0.1, D2 PAM-1 -3.4, D2 ag-2 -1.1, D2 PAM-2 -2.9 and D2 antagonist -1.1.
Screening CCCN(CC(=O)Nc1ccccc1C)C(=O)C1CC(=O)N(c2ccc(C)cc2)C1 (configuration not stated) returned D2 ag-1 -4.2, D2 PAM-1 -2.8, D2 ag-2 1.2, D2 PAM-2 -19.5 and D2 antagonist 12.0.
For CCOc1ccccc1N1CCN(c2nc3ccccc3nc2C(C#N)C(=O)OC)CC1 (configuration not stated) the results were D2 ag-1 4.2, D2 PAM-1 3.1, D2 ag-2 0.6, D2 PAM-2 17.6 and D2 antagonist -6.8.
`OC(COC(c1ccccc1)c1ccccc1)CN1CCN(c2ccccn2)CC1` (configuration not stated) gave D2 ag-1 12.6, D2 PAM-1 -19.2, D2 ag-2 77.2*, D2 PAM-2 -14.9, D2 antagonist 77.8*, D3 ag 4.47µM* and D2 ag-3 inconclusive.
Cc1sc2nc(CSC(C)C(=O)Nc3ccc(C#N)cc3)[nH]c(=O)c2c1C (configuration not stated) was read as D2 ag-1 -4.7, D2 PAM-1 0.0, D2 ag-2 0.5, D2 PAM-2 -13.0 and D2 antagonist -5.5.
For CC(=O)N1CCc2cc(C(=O)CN3CCN(c4ccccn4)CC3)ccc21 the results were D2 ag-1 inconclusive, D2 PAM-1 -28.7, D2 ag-2 86.8*, D2 PAM-2 23.6, D2 antagonist 93.4*, D3 ag 1.58µM* and D2 ag-3 1.12µM*.
Screening C/C(=N/NS(=O)(=O)c1ccc(F)cc1)c1ccc(NC(=O)c2ccc(C)o2)cc1 returned D2 ag-1 -3.3, D2 PAM-1 -1.1, D2 ag-2 0.3, D2 PAM-2 -4.3 and D2 antagonist -9.9.
For CCOc1ccc(NC(=O)CSCc2cnn(-c3ccccc3)c2-n2cccc2)cc1 the results were D2 ag-1 -2.5, D2 PAM-1 2.7, D2 ag-2 -1.6, D2 PAM-2 -0.5 and D2 antagonist -8.5.
For CCOC(=O)c1ccc(NC(=O)CN2CCN(c3ccccc3)CC2)cc1 the results were D2 ag-1 inconclusive, D2 PAM-1 -17.3, D2 ag-2 64.7*, D2 PAM-2 19.1, D2 antagonist 61.7*, D3 ag inconclusive and D2 ag-3 inconclusive.
`COc1ccccc1N1CC(C(=O)Nc2nc(C)cs2)CC1=O` (configuration not stated) gave D2 ag-1 -2.5, D2 PAM-1 -9.0, D2 ag-2 0.3, D2 PAM-2 -17.1 and D2 antagonist 7.4.
CCc1nc2nc(C)c(NS(=O)(=O)c3ccc(F)cc3)c(=O)n2[nH]1 was read as D2 ag-1 3.5, D2 PAM-1 29.8, D2 ag-2 -2.1, D2 PAM-2 -1.0 and D2 antagonist 2.3.
For NS(=O)(=O)c1ccc(CCNC(=O)COC(=O)CCN2C(=O)C3CC=CCC3C2=O)cc1 (configuration not stated) the results were D2 ag-1 1.6, D2 PAM-1 8.3, D2 ag-2 -0.3, D2 PAM-2 -9.2 and D2 antagonist -9.2.
Screening CCCCCC(=O)Nc1ccc2oc(-c3cncc(Br)c3)nc2c1 returned D2 ag-1 0.4, D2 PAM-1 10.8, D2 ag-2 0.6, D2 PAM-2 -9.2 and D2 antagonist -16.4.
Cc1cc(C(=O)NNc2ccc(F)cc2F)no1 was read as D2 ag-1 5.8, D2 PAM-1 -19.3, D2 ag-2 49.0*, D2 PAM-2 -6.0, D2 antagonist 8.5, D3 ag -1.7% and D2 ag-3 -1.4%.
Cc1cc(=O)oc2cc(OC(C)C(=O)Nc3nccs3)ccc12 (configuration not stated) was read as D2 ag-1 -3.2, D2 PAM-2 -0.8, D3 ag -2.8% and D2 ag-3 -5.3%.
For CC(C(=O)Nc1cccc([N+](=O)[O-])c1)N1CCN(C/C=C/c2ccccc2)CC1 (configuration not stated) the results were D2 ag-1 9.3, D2 PAM-1 -30.0, D2 ag-2 72.1*, D2 PAM-2 -20.1, D2 antagonist 47.0*, D3 ag 25.9% and D2 ag-3 inconclusive.
